Assay [1] has as its target Rap guanine nucleotide exchange factor 3 (Homo sapiens) (UniProt O95398). Put plainly: Confirmatory qHTS for antagonist of cAMP-regulated guanine nucleotide exchange factor 3 (EPAC1) (AID 1645880). Note: nearly all actives have a fitted effect of over 55% in size. Note: potency is the fitted concentration of half-maximal effect. The settings on record: EPAC1 Rap1B-BODIPY-GDP exchange, fluorescence; series mostly up to 115 µM. In a few lines: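 Nucleotide exchange uses 100 nM EPAC1, 250 nM RAP1B-BODIPY-GDP and 50 uM GDP, with compounds in a concentration-titration series. After 5 min at room temperature, fluorescence (480 nm ex/540 nm em) is read every 5 min for 30 min. Data are normalized to control ATA and DMSO.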

Assay [2] has the same target. The assay can be described thus: Confirmatory qHTS for agonist of cAMP-regulated guanine nucleotide exchange factor 3 (EPAC1) (AID 1645881).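 For activation: EPAC1 catalysed release of BODIPY-GDP from Rap1B seen as fluorescence loss; 100% = effect of cAMP agonist control.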 Note: nearly all actives have a fitted effect of over 75% in size. Note: potency is the fitted concentration of half-maximal effect. To be noted: EPAC1 Rap1B BODIPY-GDP exchange fluorescence; series mostly up to 154 µM.
In assay [3] the target is Rap guanine nucleotide exchange factor 4 (Homo sapiens) (UniProt Q8WZA2). The assay can be described thus: Confirmatory qHTS for agonist of cAMP-regulated guanine nucleotide exchange factor 4 (EPAC2) (AID 1645884). For activation: % is set by controls: 0 for no effect and ±100 for the full control effect.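 Note: nucleotide exchange releases bodipy-GDP from Rap1 and this lowers its fluorescence; nearly all actives have a fitted effect of over 65% in size.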 Note: potency is the fitted concentration of half-maximal effect. The settings on record: EPAC2 GEF activity, Rap1B-BODIPY-GDP fluorescence; series mostly up to 154 µM. On the technique in general: In qHTS, concentration-response curves come from the screen itself.
Rap guanine nucleotide exchange factor 4 (Homo sapiens), sequence (Q8WZA2 whole entry, looked up): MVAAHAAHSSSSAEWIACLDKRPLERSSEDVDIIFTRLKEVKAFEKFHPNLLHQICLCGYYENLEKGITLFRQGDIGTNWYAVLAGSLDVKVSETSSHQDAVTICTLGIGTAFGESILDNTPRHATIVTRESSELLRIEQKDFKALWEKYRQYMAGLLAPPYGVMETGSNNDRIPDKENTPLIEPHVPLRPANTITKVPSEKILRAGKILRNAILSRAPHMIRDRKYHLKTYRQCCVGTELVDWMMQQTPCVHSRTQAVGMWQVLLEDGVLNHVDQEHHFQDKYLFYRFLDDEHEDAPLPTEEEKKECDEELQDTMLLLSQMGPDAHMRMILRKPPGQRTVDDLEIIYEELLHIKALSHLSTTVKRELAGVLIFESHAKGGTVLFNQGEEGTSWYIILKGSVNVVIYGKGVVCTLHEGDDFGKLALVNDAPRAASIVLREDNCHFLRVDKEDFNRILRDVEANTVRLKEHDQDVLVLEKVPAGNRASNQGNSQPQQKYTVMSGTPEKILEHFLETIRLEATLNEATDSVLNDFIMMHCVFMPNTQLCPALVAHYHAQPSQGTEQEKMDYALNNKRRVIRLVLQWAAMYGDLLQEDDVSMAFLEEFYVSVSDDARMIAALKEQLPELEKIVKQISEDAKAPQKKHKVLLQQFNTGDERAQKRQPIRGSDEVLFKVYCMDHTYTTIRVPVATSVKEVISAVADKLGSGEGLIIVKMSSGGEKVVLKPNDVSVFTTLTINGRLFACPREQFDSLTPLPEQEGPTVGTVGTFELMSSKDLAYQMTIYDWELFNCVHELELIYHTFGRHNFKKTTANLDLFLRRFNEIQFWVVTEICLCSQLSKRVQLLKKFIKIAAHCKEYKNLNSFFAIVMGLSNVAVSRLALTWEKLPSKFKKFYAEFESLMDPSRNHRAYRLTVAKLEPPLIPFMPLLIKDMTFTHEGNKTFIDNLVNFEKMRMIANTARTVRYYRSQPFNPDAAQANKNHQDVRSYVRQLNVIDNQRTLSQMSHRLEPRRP

The target is the same in assay [4]. Put plainly: Confirmatory qHTS for antagonist of cAMP-regulated guanine nucleotide exchange factor 4 (EPAC2) (AID 1645885). For activity change, negative = inhibition: % is set by controls: 0 for no effect and ±100 for the full control effect. Note: nearly all actives have a fitted effect of over 25% in size. Note: potency is the fitted concentration of half-maximal effect. To be noted: EPAC2 Rap1B-BODIPY-GDP exchange fluorescence, biochemical; series mostly up to 12.7 µM.
In assay [5] the target is Rap guanine nucleotide exchange factor 3 (Homo sapiens) (UniProt O95398). Put plainly: Counterscreen qHTS for agonist of cAMP-regulated guanine nucleotide exchange factor 3 (EPAC1) (AID 1645889). For activation: % of control where 0% means no effect. Note: nearly all actives have a fitted effect of over 40% in size. Note: potency is the fitted concentration of half-maximal effect. To be noted: EPAC1 Rap1B-BODIPY-GDP exchange, fluorescence; series mostly up to 154 µM. In a few lines: (§1)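 Measured: fluorescence of BODIPY-GDP bound to Rap1B, which falls as exchange proceeds. Conditions include 50 uM competing GDP, 5 and 30 min reads, and a later cAMP challenge for antagonist detection.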
Rap guanine nucleotide exchange factor 3 (Homo sapiens), sequence (O95398 whole entry, looked up): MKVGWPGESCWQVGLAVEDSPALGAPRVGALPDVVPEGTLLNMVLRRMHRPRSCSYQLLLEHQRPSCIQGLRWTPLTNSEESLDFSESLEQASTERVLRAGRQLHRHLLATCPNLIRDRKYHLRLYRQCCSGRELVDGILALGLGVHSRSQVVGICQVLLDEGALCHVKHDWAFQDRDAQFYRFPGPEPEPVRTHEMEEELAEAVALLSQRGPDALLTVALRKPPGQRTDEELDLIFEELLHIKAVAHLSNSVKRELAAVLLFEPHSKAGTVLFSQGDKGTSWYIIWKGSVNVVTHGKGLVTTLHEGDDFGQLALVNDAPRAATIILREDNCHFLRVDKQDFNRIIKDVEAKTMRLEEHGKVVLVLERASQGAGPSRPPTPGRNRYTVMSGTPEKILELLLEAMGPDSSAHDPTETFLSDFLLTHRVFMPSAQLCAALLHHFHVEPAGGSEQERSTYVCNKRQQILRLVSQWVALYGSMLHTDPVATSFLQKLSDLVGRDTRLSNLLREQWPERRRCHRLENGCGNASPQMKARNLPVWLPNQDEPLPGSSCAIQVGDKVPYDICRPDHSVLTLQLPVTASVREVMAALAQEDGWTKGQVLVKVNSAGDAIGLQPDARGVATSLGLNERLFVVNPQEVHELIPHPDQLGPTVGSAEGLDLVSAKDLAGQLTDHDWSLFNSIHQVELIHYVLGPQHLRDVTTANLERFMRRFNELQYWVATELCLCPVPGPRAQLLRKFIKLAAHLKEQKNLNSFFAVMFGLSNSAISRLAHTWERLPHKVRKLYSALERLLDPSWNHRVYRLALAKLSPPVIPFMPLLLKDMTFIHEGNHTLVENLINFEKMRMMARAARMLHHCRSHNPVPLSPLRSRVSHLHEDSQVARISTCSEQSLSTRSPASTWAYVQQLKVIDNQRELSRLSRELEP
A general note: The purpose of a counterscreen is to sort out artefacts and off-target activity.

Assay [6] has the same target. Put plainly: Counterscreen qHTS for antagonist of cAMP-regulated guanine nucleotide exchange factor 3 (EPAC1) (AID 1645888). Note: % of control where 0% means no effect. The settings on record: Rap1B-BODIPY-GDP nucleotide exchange, fluorescence; series mostly up to 154 µM. Put shortly: as §1

Results filed as inconclusive are left out. Values without a mark were called inactive. Calls of active or inactive are those of the source. Calls come from the whole dose curve; as a rule, active = well fitted curve in the direction sought with a large enough effect; inconclusive = small, poorly fitted or top-dose-only effect, or another doubt; inactive = no such curve, though single readings can be large; an effect the other way counts as inactive or inconclusive.

Here are results for 30 compounds from PubChem BioAssay (NCATS).

With `O=C(N/N=C/C=C\c1ccco1)c1ccccn1`, in assay [1], the Potency is 6.01 µM (active). For the same compound, the Potency entry in assay [2], in assay [3], in assay [4] and in assay [5] was “inactive” throughout.

For the compound `CCO/C(C)=N/Oc1cc(OC)cc(OC)c1`, the Potency entry in assay [1], in assay [2], in assay [3] and in assay [5] was “inactive” in each case. In assay [4], the Potency was 23.9 µM (active).

Consider `N#C/C(=C/c1ccc(N2CCOCC2)o1)c1nc2ccccc2[nH]1`, for which the Potency result in assay [1] was “inactive”. Moreover, the Potency in assay [2] was 112 µM (active); in assay [3] it was 89.1 µM (active); in assay [4], 42.6 µM (active); in assay [5] it was 63.1 µM (active).

Turning to `CCOC(=O)c1c(CC(C)C)csc1N`, the Potency entry in assay [1], in assay [2], in assay [3], in assay [4] and in assay [5] was “inactive” each time.

Consider `CC1(C(=O)NS(=O)(=O)c2ccc(C#N)cc2)CCN1C(=O)C1(c2ccccc2)CCCC1` (configuration not stated), for which the Potency in assay [1] was 37.9 µM (active); in assay [4], 33.8 µM (active). Besides, the Potency entry in assay [2], in assay [3] and in assay [5] was “inactive” each time.

Turning to `COc1ccc(C(=O)COC(=O)CCN2C(=O)C3CC=CCC3C2=O)c(OC)c1` (configuration not stated), the Potency entry in assay [1], in assay [2] and in assay [4] was “inactive” in each case. In addition, the activation in assay [3] was 1.05% [at 17.1 µM, percent relative to cAMP agonist control]; in assay [5], -0.565% [at 30.8 µM]. Moreover, the activity change, negative = inhibition in assay [6] was -27.6% [at 30.8 µM].

`COc1cccc(/C(=N/O)C2CC2c2ccc(Cl)cc2)c1` (configuration not stated): the Potency result in assay [1], in assay [2] and in assay [4] was “inactive” each time. The activation in assay [3] is 1.73% [at 17.1 µM, percent relative to cAMP agonist control]; in assay [5], 9.41% [at 30.8 µM].

As for `CCOC(=O)N1CCN(S(=O)(=O)c2cc(-c3nn4c(C)nnc4c4ccccc34)ccc2C)CC1`, the Potency result in assay [1], in assay [2], in assay [3], in assay [4] and in assay [5] was “inactive” each time.

In the case of `O=C(CN1C(=O)N/C(=C\c2ccccc2OCc2ccc(C(=O)O)cc2)C1=O)Nc1ccccc1F`, the Potency in assay [1] is 28.2 µM (active). Besides, the Potency result in assay [2] and in assay [4] was “inactive” each time. Moreover, the activation in assay [3] was 5.81% [at 17.1 µM, percent relative to cAMP agonist control]; in assay [5], 19.6% [at 30.8 µM]. For the same compound, the activity change, negative = inhibition in assay [6] was -13.4% [at 30.8 µM].

In the case of `O=C1NC(=O)C2(N1)C(=O)c1cccc3cccc2c13` (configuration not stated), the Potency result in assay [1] was “inactive”. For the same compound, the Potency in assay [2] was 112 µM (active); in assay [3] it was 100 µM (active); in assay [4], 47.8 µM (active); in assay [5], 44.7 µM (active).

Take `CC1C/C(=C/c2cccn2C)C(=O)/C(=C/c2cccn2C)C1` (configuration not stated): the values for the Potency in assay [1] and in assay [5] were 16.9 µM (active) and 79.4 µM (active), respectively. Further, the Potency entry in assay [2], in assay [3] and in assay [4] was “inactive” in each case.

As to `CN(C(=O)COC(=O)/C=C/c1ccc2c(c1)OCO2)c1c(N)n(Cc2ccccc2)c(=O)[nH]c1=O`, the Potency entry in assay [1], in assay [2], in assay [3], in assay [4], in assay [6] and in assay [5] was “inactive” in each case.

On to `COc1ccc(OCC(=O)Nc2ccccc2N2CCCCC2)cc1`, for which the Potency entry in assay [1], in assay [2] and in assay [4] was “inactive” in each case. Besides, the activation was -5.15% [at 17.1 µM, percent relative to cAMP agonist control] in assay [3] and 2.16% [at 30.8 µM] in assay [5]. Besides, the activity change, negative = inhibition in assay [6] was -4.31% [at 30.8 µM].

Turning to `Cc1cnc(C(=O)N(c2ccc(N3CCOCC3)cc2)C2C(=O)Nc3ccccc3N=C2c2ccc(F)cc2)cn1` (configuration not stated), the Potency result in assay [1], in assay [2], in assay [3], in assay [4] and in assay [5] was “inactive” in each case.

Turning to `CCCCC1=CC2=CC(=O)C(C)(OC(=O)C3CCCC3)C(=O)C2=CO1` (configuration not stated), the Potency in assay [1] was 39.8 µM (active). Also, the Potency entry in assay [2] and in assay [4] was “inactive” in each case. Further, the activation in assay [3] is 1.4% [at 17.1 µM, percent relative to cAMP agonist control]; in assay [5] it was 18% [at 30.8 µM].

Regarding `O=C(CCCCCl)Nc1c2c(nc3ccccc13)CCC2`, the Potency entry in assay [1], in assay [2] and in assay [4] was “inactive” in each case. The activation in assay [3] was 1.22% [at 17.1 µM, percent relative to cAMP agonist control]; in assay [5], -2.96% [at 30.8 µM].

As for `CC1(C)CC[C@]2(C(=O)n3ccnc3)CC[C@]3(C)[C@H](C(=O)C=C4[C@@]5(C)C=C(C#N)C(=O)C(C)(C)[C@@H]5CC[C@]43C)[C@@H]2C1`, the Potency in assay [1] was 14.1 µM (active). The Potency result in assay [2] and in assay [4] was “inactive” each time. For the same compound, the activation in assay [3] was -11.4% [at 17.1 µM, percent relative to cAMP agonist control]; in assay [5], 18.4% [at 30.8 µM]. In assay [6], the activity change, negative = inhibition was -3.92% [at 30.8 µM].

For `C/C(=C\C(=O)c1ccccc1)Nc1ccc(O)cc1`, the Potency entry in assay [1], in assay [2] and in assay [4] was “inactive” in each case. For the same compound, the activation in assay [3] was 3.61% [at 17.1 µM, percent relative to cAMP agonist control]; in assay [5], 29.9% [at 30.8 µM].

In the case of `O=c1oc2cc(O)ccc2cc1-c1nc2ccccc2o1`, in assay [1], the Potency entry was “inactive”. Further, the Potency was 100 µM (active) in assay [2], 112 µM (active) in assay [3], 84.9 µM (active) in assay [4] and 70.8 µM (active) in assay [5].

Turning to `CCN(CC)c1ccc2cc(-c3nnc(Nc4ccc(C)cc4)s3)c(=O)oc2c1`, the values for the Potency in assay [2], in assay [3] and in assay [4] were 112 µM (active), 35.5 µM (active) and 5.36 µM (active), respectively.

As for `COc1cccc(C(NC(C)=O)c2nc(-c3csc4ccccc34)cs2)c1` (configuration not stated), the Potency entry in assay [1], in assay [2] and in assay [4] was “inactive” throughout. Moreover, the activation in assay [3] was 1.45% [at 17.1 µM, percent relative to cAMP agonist control]; in assay [5], 29.4% [at 30.8 µM]. The activity change, negative = inhibition in assay [6] is -22.7% [at 30.8 µM].

`O=C(Nc1ccncc1)c1ccc2ncsc2c1`: the Potency result in assay [1], in assay [2], in assay [3], in assay [4], in assay [6] and in assay [5] was “inactive” each time.

`CC1(C)CC(=O)c2sc(N3CCCCC3)nc2C1`: the Potency entry in assay [1], in assay [2], in assay [3] and in assay [5] was “inactive” each time. Besides, the Potency in assay [4] is 75.7 µM (active).

On to `COc1ccc2nc(N3CCN(C(=O)C4CC4)CC3)sc2c1`, for which the Potency entry in assay [1], in assay [2], in assay [3] and in assay [5] was “inactive” each time. Moreover, the outcome in assay [4] was “inactive [at 12.7 µM]”.

As to `O=C(NCCCn1ccnc1)c1cc(-c2cccnc2)nc2ccc(Br)cc12`, the Potency entry in assay [1], in assay [2], in assay [3], in assay [4] and in assay [5] was “inactive” each time.

Take `NS(=O)(=O)c1ccc(CCNC(=O)c2ccc3nccnc3c2)cc1`: the Potency in assay [1] is 47.8 µM (active). The Potency entry in assay [2], in assay [3], in assay [4], in assay [6] and in assay [5] was “inactive” each time.

Take `CCOc1c(OC)cccc1C(=O)NCC1(c2ccccc2)CCCC1`: the Potency result in assay [1], in assay [2], in assay [3], in assay [4], in assay [6] and in assay [5] was “inactive” throughout.

Take `Cc1cc(N=Nc2ccccc2C(=O)O)c(C)c(C)c1O`: the Potency in assay [1] was 39.8 µM (active). Moreover, the Potency entry in assay [2] and in assay [4] was “inactive” throughout. The activation in assay [3] is -13.7% [at 17.1 µM, percent relative to cAMP agonist control]; in assay [5], 4.71% [at 30.8 µM].

As for `O=CN(CCN(C=O)CN1CCCCC1)CN1CCCCC1`, the Potency result in assay [1], in assay [2], in assay [3], in assay [4] and in assay [5] was “inactive” in each case.

For `CC(=O)C1=C(c2ccc(C)cc2)N(C(C)=O)n2c(nnc2C2CCCCC2)S1`, the Potency result in assay [1], in assay [2], in assay [3], in assay [4] and in assay [5] was “inactive” each time.
